The text below walks through data of ChEMBL document CHEMBL3988442, “University of Dundee, Small-Polar-MMV Screening Library” (2021).

About 13,000 (27%) of roughly 48,000 compounds showed an effect of 50% or more. The list shows a part of the results.

The subject of the experiment is Wolbachia pipientis. Nature of the experiment: Anti-Wolbachia Cell-Based Screen. Type of experiment: functional. Also noted: scale not given: in the data most compounds retested in dose-response had high values. Conditions: 5 µM.
Take `CN(Cc1ccc(N2CCCCC2)cc1)Cc1noc(C(C)(C)C)n1`: the “Percent Effect” value is given as 16.16%.

As for `c1ccc(C2CCCN2Cc2nnnn2C2CC2)cc1` (configuration not stated), the “Percent Effect” value was -9.931%.

With `Cc1ccc(C(=O)Nc2cc(C(C)C)n[nH]2)cn1`, the “Percent Effect” value is -1.048%.

In the case of `CCN1CC(CN2CCOCC2)Oc2ncccc2C1=O` (configuration not stated), the “Percent Effect” value is on record as 121.1%.

For `CN(C)CC(=O)N1CCc2sc(C(=O)N3CCN(C)CC3)cc21`, the “Percent Effect” value amounted to 110.2%.

On to `CCN(CC)c1ccc(C(=O)NCC2(C(N)=O)CCOCC2)cn1`, for which the “Percent Effect” value was found to be -5.685%.

`CC(=O)N1CCOCC(Cc2ccc3c(ccn3C(C)=O)c2)C1` (configuration not stated): the “Percent Effect” value is 130%.

On to `Cc1nc(CC(=O)N2CCCC2c2nc(C(C)C)no2)cs1` (configuration not stated), for which the “Percent Effect” value was -8.92%.

As for `Cc1nc2c(c(=O)n1C)CCN(C(=O)Cn1cccc1)CC2`, the “Percent Effect” value amounted to 14.88%.

Turning to `O=C(c1cccnc1)N1CCc2c(nc(N3CCCC3)[nH]c2=O)C1`, the “Percent Effect” value came out at 113.8%.

For `Cn1c(CO)nnc1CC1CCN(Cc2ccc(C#N)cc2)CC1`, the “Percent Effect” value is recorded as 25.57%.

Turning to `O=C(c1csc(-c2nnc[nH]2)n1)N1CCCCC1Cn1cccn1` (configuration not stated), the “Percent Effect” value came to 114.8%.

On to `NC(=O)C(NC(=O)c1cc(Br)c[nH]1)c1ccccc1` (configuration not stated), for which the “Percent Effect” value is 0.3716%.

As for `CC(C(=O)Nc1cccc(N2CCCCC2)c1)n1cncn1` (configuration not stated), the “Percent Effect” value was found to be 4.529%.

Consider `Fc1cccc(-c2cccc(N3CCC(NC4CCCOC4)CC3)c2)c1` (configuration not stated), for which the “Percent Effect” value turned out to be 80.75%.

For the compound `Cn1ccnc1C(=O)N[C@@H]1CN(Cc2ccc(F)cc2)[C@@H]2CCCO[C@@H]21.O=C(O)C(F)(F)F`, the “Percent Effect” value was 106%.

With `N[C@H]1CN(CCOc2ccc(F)cc2)C[C@@H]1C1CC1`, the “Percent Effect” value came out at -23.63%.

Take `CCCN1CCc2[nH]cnc2C12CCN(C(=O)Cn1ccnc1C)CC2`: the “Percent Effect” value is -4.185%.

Consider `CCc1nnc2n1CCN(C(=O)c1cc3ccc(F)cc3nc1C)C2`, for which the “Percent Effect” value is given as 4.903%.

Regarding `Cn1cncc1CNC1CC2(CCN(CC3CC3)CC2)c2ccccc21.O=C(O)C(F)(F)F.O=C(O)C(F)(F)F` (configuration not stated), the “Percent Effect” value is -10.77%.

In the case of `Cc1cnn(CC2CCCN2C(=O)c2ccc3[nH]c(=O)[nH]c3c2)c1` (configuration not stated), the “Percent Effect” value is 143.3%.

For `COCCN1CC(=O)c2sc(NCc3ccccc3)nc2C1`, the “Percent Effect” value was 105.3%.

Take `O=C(O)c1cn(CC2CCCN(c3ccc4ccccc4n3)C2)nn1` (configuration not stated): the “Percent Effect” value is reported as -23.62%.

With `COCCNC(=O)[C@@H]1C[C@H]2[C@H](CCN2c2cc(OC)ncn2)O1`, the “Percent Effect” value amounted to 102.9%.

As for `Cc1ccsc1-c1nc(CN(C)Cc2cc[nH]n2)c(C)o1`, the “Percent Effect” value is recorded as 11.99%.

With `CCS(=O)(=O)c1ccc2oc([C@H]3CCN(Cc4ccccn4)C3)nc2c1`, the “Percent Effect” value is on record as -4.332%.

Regarding `CCc1[nH]ncc1C(=O)N1CCCN(Cc2cnn(C)c2)CC1`, the “Percent Effect” value is given as -4.439%.

On to `O=c1[nH]c2c(c(=O)n1C1CCCCC1)CCC2Nc1ccccc1` (configuration not stated), for which the “Percent Effect” value was -8.343%.

For `O=C(O)C(F)(F)F.O=C(O)C(F)(F)F.c1cc(CNCC2OCCc3cn(CC4CC4)nc32)cs1` (configuration not stated), the “Percent Effect” value is -9.045%.

`CC(C)N1CCC(Nc2ccn(C)n2)C1=O` (configuration not stated): the “Percent Effect” value is listed as -18.51%.

Consider `Cc1n[nH]cc1CNCC1(c2cccc(F)c2)CCOCC1.Cl`, for which the “Percent Effect” value is recorded as 8.493%.

`O=C(c1cnccn1)N1CCC(Oc2ncccc2Cl)CC1`: the “Percent Effect” value is listed as 33.47%.

Turning to `COc1ccc(C(=O)N2C[C@@H](CN3CCCCC3)[C@@H](CO)C2)cc1Cl`, the “Percent Effect” value stood at -0.8846%.

Turning to `Cc1csc(CCNc2ccc(C#N)cn2)n1`, the “Percent Effect” value is listed as -3.132%.

`Cc1noc(C)c1C(=O)NCCN1CCOCC1`: the “Percent Effect” value was 15.76%.

Regarding `COc1ccc(CN2CCN(S(=O)(=O)c3cc(C(=O)O)cs3)CC2)cc1`, the “Percent Effect” value worked out at 1.54%.

For `Cc1cc(-c2ccc(=O)n(C3CCN(S(C)(=O)=O)CC3)n2)c(C)o1`, the “Percent Effect” value is recorded as 123.5%.

Regarding `COc1ccc(-c2ccccc2CN)c(OC)c1`, the “Percent Effect” value was -11.71%.

Consider `NC(=O)CCSCc1cc(Br)cc2cccnc12`, for which the “Percent Effect” value was -18.43%.

In the case of `COc1cccc(S(=O)(=O)CCN2CCC3(CC2)OCCO3)c1`, the “Percent Effect” value was -7.046%.

Turning to `O=C(CN1C(=O)CCNC1=O)N1CCOC(c2ccc(F)cc2)C1` (configuration not stated), the “Percent Effect” value is 13.31%.

For `O=C(c1ccnnc1)N1C[C@H]2CCC[C@@H](OCc3cccnc3)[C@@H]2C1`, the “Percent Effect” value is reported as -7.774%.

On to `COc1cc(C(=O)NCCCc2ccccc2)on1`, for which the “Percent Effect” value is -0.8212%.

In the case of `CCC[C@@H]1CN(Cc2nnc(-c3cccnc3)o2)C[C@H]1NC(C)=O`, the “Percent Effect” value was -9.676%.

As for `CN1CCN(Cc2cn3c(n2)CN(Cc2ccccn2)CC3)CC1`, the “Percent Effect” value came out at 100%.

For the compound `O=C(CNc1cc(F)ccc1OC(F)F)NCC(F)(F)F`, the “Percent Effect” value is -13.2%.

Regarding `CCCn1nc(C(=O)NCc2nnc3n2CCC3)ccc1=O`, the “Percent Effect” value was 10.17%.

For `Cc1cnn(CC2CCCN2CC(=O)NCc2ccccn2)c1` (configuration not stated), the “Percent Effect” value is reported as 118.9%.

For the compound `Cc1ccsc1CN(C)Cc1nc2c(cnn2C)c(=O)[nH]1`, the “Percent Effect” value is on record as 5.162%.

Take `Cc1nc(C)c(C(=O)NCCNC(=O)Cc2cccc(F)c2)s1`: the “Percent Effect” value was found to be -2.44%.

In the case of `O=C(c1ccncc1)N1CCc2c(COCC3CC3)cncc2C1`, the “Percent Effect” value was -2.638%.

For `Cc1nc(C(NC(=O)CN(C)C(C)C)c2ccccc2F)no1` (configuration not stated), the “Percent Effect” value is -8.62%.
